The values below come from PubChem BioAssay AID434962 (The Scripps Research Institute Molecular Screening Center, 2010).

Among all 320,000 compounds or so, about 1,300 (0.41%) were called active. The sample holds actives, similar compounds and a random draw of the others, so the mix is not that of the screen. Values without a mark were called inactive.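 Rule for the calls: active = percent inhibition above the average of all tested compounds plus 3 SD, set per screening campaign (cut at about 16% in these data); inactive = the rest.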

Insulin-degrading enzyme (Homo sapiens), sequence (P14735 whole entry, looked up): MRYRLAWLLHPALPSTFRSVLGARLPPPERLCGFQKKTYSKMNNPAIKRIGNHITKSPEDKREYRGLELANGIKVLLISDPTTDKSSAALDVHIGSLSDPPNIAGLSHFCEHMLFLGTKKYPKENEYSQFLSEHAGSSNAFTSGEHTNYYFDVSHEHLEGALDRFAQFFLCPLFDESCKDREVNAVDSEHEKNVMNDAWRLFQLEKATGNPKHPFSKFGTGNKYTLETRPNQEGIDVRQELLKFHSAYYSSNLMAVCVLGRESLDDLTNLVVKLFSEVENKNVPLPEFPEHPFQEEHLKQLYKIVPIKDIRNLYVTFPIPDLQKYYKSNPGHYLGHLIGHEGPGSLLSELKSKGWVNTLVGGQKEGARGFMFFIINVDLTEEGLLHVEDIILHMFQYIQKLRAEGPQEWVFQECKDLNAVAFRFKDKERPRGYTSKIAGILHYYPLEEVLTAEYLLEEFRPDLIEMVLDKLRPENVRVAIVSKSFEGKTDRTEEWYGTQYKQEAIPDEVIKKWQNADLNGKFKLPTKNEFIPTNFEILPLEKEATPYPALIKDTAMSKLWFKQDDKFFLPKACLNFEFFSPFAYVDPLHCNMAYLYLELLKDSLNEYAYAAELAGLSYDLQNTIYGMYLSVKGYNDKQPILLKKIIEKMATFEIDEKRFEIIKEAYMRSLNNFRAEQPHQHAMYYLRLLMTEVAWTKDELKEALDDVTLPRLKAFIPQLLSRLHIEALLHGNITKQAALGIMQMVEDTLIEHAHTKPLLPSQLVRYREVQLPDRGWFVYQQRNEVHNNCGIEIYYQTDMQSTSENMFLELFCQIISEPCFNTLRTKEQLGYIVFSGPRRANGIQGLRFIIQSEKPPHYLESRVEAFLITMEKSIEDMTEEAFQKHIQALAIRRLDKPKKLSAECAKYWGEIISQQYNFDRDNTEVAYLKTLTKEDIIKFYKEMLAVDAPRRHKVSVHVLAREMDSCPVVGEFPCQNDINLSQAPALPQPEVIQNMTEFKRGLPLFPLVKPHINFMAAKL

The test concerns the target Insulin-degrading enzyme (Homo sapiens) (UniProt P14735). The experiment in a line: human IDE inhibitors in live cells, primary screen, fluorescence polarization, HEK cells, FAbetaB substrate (AID 434962).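 Note: IDE supplied by intact live HEK cells; FP after avidin binding of uncleaved biotin substrate so inhibition keeps polarization high; 0% = DMSO wells and 100% = 60 µM reference IDE inhibitor Ii1.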 The following applies: FAbetaB cleavage, at 5.59 µM, hits give high values. Background: Fluorescence polarisation rises when a labelled molecule tumbles more slowly, as on binding a larger partner.
For the molecule `CNC[C@H]1Oc2c(NC(=O)C3CCCCC3)cccc2C(=O)N([C@H](C)CO)C[C@@H]1C`, the inhibition (as a rule, the change of the read-out against control, counted positive when it falls) was 8.42%.
The figure for `CN(C)c1ccc(C=C2C(=O)OC3(CCCC3)OC2=O)cc1` is 0.68%; for `CCN(CC)c1ccc2cc(C(N)=O)/c(=N\NC(=O)c3ccncc3)oc2c1` it is 64.9% (active); for `O=C(c1cccs1)n1nc(NCc2ccccc2)nc1NCc1ccccc1` it is -0.3%.
The figure for `CCc1nc(SCC(=O)NNC(=O)c2ccc(C)cc2)c2ccccc2n1` is 0.32%.
The figure for `N#Cc1c(N2CCCCC2)nc(N)c2c(N)nc(SCC(=O)O)cc12` is 7.07%; for `CC(=O)Oc1cc2c(C(=O)NCCN3CCOCC3)c(C)oc2c2ccccc12` it is -2.28%.
`CNC(=O)/C(C#N)=C/c1c(F)cccc1Cl`: the inhibition is -1.39%.
Take `CC(C(=O)c1ccc(-c2ccccc2)cc1)[n+]1cccc(Br)c1` (configuration not stated): the inhibition is 23.5% (active).
Regarding `CCOC(=O)c1cc(NC(=O)c2ccc(Cl)cc2)c(=O)oc1-c1ccccc1`, the inhibition was 1.63%.
As to `CC(C)(C)C(=O)Nc1ccc(C(=O)N/N=C/c2ccccc2OC(=O)c2ccc(Cl)cc2Cl)cc1`, the inhibition is -0.07%.
The figure for `CN1C(C)(C)CC(NC(=O)CCC(=O)NC2CC(C)(C)N(C)C(C)(C)C2)CC1(C)C` is 0.6%; for `COc1cccc(CNC(=O)COc2cc(O)c3c(c2)OC(C)(C)CC3=O)c1` it is 0.91%; for `Cc1ccccc1NC(=O)c1nn(-c2ccc(F)c(F)c2)ccc1=O` it is -4.03%.
For the molecule `COc1cc(/C=C(\C#N)c2nc3ccccc3[nH]2)ccc1O`, the inhibition was 121% (active).
With `O=C(CN1C(=O)NC2(CCCCC2)C1=O)NCCc1c[nH]c2ccccc12` the figure was 1.64%.
With `COCc1[nH][nH]c(=O)c1C=Nc1ccc(F)cc1F` the figure was 1.29%; with `N#C/C(=C/c1ccc(N2CCCCC2)o1)C(=O)NCCc1c[nH]c2ccccc12`, 151% (active); with `Cc1cccc(OCC(O)CN2CCN(CCN3C(=O)c4cccc5cccc(c45)C3=O)CC2)c1C` (configuration not stated), -8.18%.
The figure for `O=C(NNC(=O)c1ccc(-c2ccccc2)cc1)Nc1ccccc1` is 2.17%.
Consider `COc1ccc(/C=C2\SC(=S)N(CCCC(=O)NC3CCCC3)C2=O)cc1OC`, for which the inhibition is -2.87%.
With `CCN(C(=O)CSc1nnnn1-c1ccc(OC)cc1)C1CCS(=O)(=O)C1` (configuration not stated) the figure was -3.64%; with `COc1ccc(C(=O)Nc2nc(-c3ccc(S(=O)(=O)N4CCOCC4)cc3)cs2)cc1`, 24.5% (active).
With `CCOc1cc(/C=C2/C(=N)N3OC(C)=CC3=NC2=O)ccc1OC` the figure was 0.06%.
`CC(C)COc1ccc(C(=O)NNC(=O)CCC(=O)c2cccs2)cc1`: the inhibition is -2.82%.
`Cc1ccc2c(c1)c1ncnc(N3CCc4ccccc4C3)c1n2C`: the inhibition is 39.7% (active).
The figure for `O=C(C1=C[C@H](c2coc3ccccc3c2=O)C[C@H](OCc2ccc(CO)cc2)O1)N1CCOCC1` is 4.19%; for `Cc1ccc(NC(=O)C2CCN(S(=O)(=O)c3ccc4c(c3)NC(=O)CO4)CC2)cc1C` it is -0.04%; for `Cc1c(C)c2ccc(OCC(=O)N3CCC(C(=O)O)CC3)c(C)c2oc1=O` it is 9.3%.
With `COc1ccc(N=C(C)c2sc3ccccc3c2O)cc1` the figure was 41.2% (active); with `COc1ccccc1N(C)S(=O)(=O)c1ccc(C(=O)NC2CCCCCC2)cc1`, -1.04%.
Regarding `COc1ccccc1-c1n[nH]c2c1[C@H](C)CC[C@H]2C(C)C`, the inhibition was 0.94%.
The figure for `NC(=O)c1cc2ccccc2o/c1=N/NC(=O)c1cccc(F)c1` is 7.74%.
The figure for `Cc1cc(C(C)(C)C)oc1C(=O)N(CC(=O)NC1CCCC1)Cc1ccc(Cl)cc1` is 6.17%; for `CC1(C)Cc2cccc(OCC(=O)N3CCN(c4ccc([N+](=O)[O-])cc4)CC3)c2O1` it is 18.8% (active); for `CN(C(=O)c1cccc(NC(=O)Cc2cccc([N+](=O)[O-])c2)c1)C1CCCCC1` it is -2.48%.
The figure for `COc1ccc(NS(=O)(=O)c2cc3c(cc2C)N(C(C)=O)CCO3)cc1` is 2.34%; for `COc1cc(/C=C2/SC(=S)N(Cc3ccccc3)C2=O)cc(OC)c1O` it is 68.4% (active).
Regarding `Cc1nn(C)cc1C(=O)c1ccccc1`, the inhibition was 16.3% (active).
With `O=C(CSc1nnc(CNC(=O)c2ccc(F)cc2)o1)Nc1ccc2c(c1)OCO2` the figure was 1.15%; with `CCOC(=O)N1CCN(C(=O)CSc2nc(=O)n3cccc(C)c3n2)CC1`, -1%.
With `O=C(COc1ccc(/C=N/NC(=O)c2ccc(O)cc2)cc1)Nc1ccc([N+](=O)[O-])cc1` the figure was 0.35%.
The figure for `COc1ccc(NS(=O)(=O)c2ccc(NC(=S)NC(=O)/C=C/c3ccc(C)cc3)cc2)nn1` is 24.2% (active); for `CCOc1ccc(C2=CC(c3ccccc3)n3ncnc3N2)cc1` (configuration not stated) it is 7.53%.
On to `CCc1ccccc1N(CC(=O)N1CCN(c2ccccc2F)CC1)S(C)(=O)=O`, for which the inhibition is -4%.
With `Cc1c(-c2cccc(Cl)c2)nc2ccccc2c1C(=O)OCC(=O)N(C)C1CCS(=O)(=O)C1` (configuration not stated) the figure was 18.3% (active).
With `COc1ccc2nc3n(c(=O)c2c1)-c1ccc(Cl)cc1C(=O)NC3Cc1ccccc1` (configuration not stated) the figure was 4.46%.
The figure for `CN1CCC(=NNC(=O)c2ccc(N(Cc3ccc(Cl)cc3)S(C)(=O)=O)cc2)CC1` is 8.43%; for `COCCCNC(=O)/C=C/c1ccc(OCc2c(F)cccc2Cl)cc1` it is 11.8%; for `Nc1c(C(=O)c2cccs2)sc2nsc(SCCN3CCCCC3)c12` it is 23% (active).
On to `CCCCc1ccc(NC(=O)NCc2cccnc2)cc1`, for which the inhibition is 4.26%.
The figure for `CCCC(=O)Nc1c(O)c2ccccc2[nH]c1=O` is 20.6% (active); for `COc1c(Br)cc2c(C)c(C(=O)N3CCOCC3)oc2c1Br` it is 3.66%.
With `Cc1ccc(Cn2cc(C(=O)NN)c(=O)c3ccc(F)cc32)cc1` the figure was 0.01%; with `CCN1CCCC1CNC(=O)c1cc2cc(OC)c(OC)cc2[nH]1` (configuration not stated), 1.37%; with `Cc1cccc(CSc2ccc(-c3cccs3)nn2)c1`, 4.68%.
For the molecule `Cc1cc(=O)oc2c1ccc1ccccc12`, the inhibition is 7.29%.
For `CN(C)/C=C1/Nc2ccccc2C1=O`, the inhibition is 1.5%.
The figure for `CCOc1cc(-c2conc2N)cc(OCC)c1OCC` is 0.37%; for `CCOc1cc(C(=O)Nc2ncccn2)cc(OCC)c1OCC` it is -0.15%.
For `Cc1cc(Cl)ccc1OCCCC(=O)NCc1ccccn1`, the inhibition is -0.14%.
Consider `CN(C(=O)COC(=O)c1cc(-c2ccco2)nc2ccccc12)C1CCS(=O)(=O)C1` (configuration not stated), for which the inhibition was -3.18%.
The figure for `N#C/C(=C\c1ccc(N2CCOCC2)o1)C(=O)N1CCOCC1` is 20.9% (active).
The figure for `Cc1ccc(S(=O)(=O)N2CCN(C(=O)COC(=O)CNC(=O)c3ccc(C(C)(C)C)cc3)CC2)c(C)c1` is 1.73%.
With `CC(C)NC(=O)CSc1nnc(COc2ccccc2Cl)o1` the figure was -2.04%; with `Cc1cc(OCC(=O)N2CCN(c3ncccn3)CC2)ccc1Cl`, -0.8%.
For `COc1cccc2cc(C(N)=O)/c(=N\NC(=O)c3ccccc3)oc12`, the inhibition is -0.22%.
The figure for `O=C(/C=C(O)/C=C/c1ccc(O)cc1)/C=C/c1ccc(O)cc1` is 138% (active); for `CCN1/C(=C/c2ccc3ccc(C)cc3[n+]2CC)Sc2ccccc21` it is 31.9% (active); for `CCCCOC(=O)c1ccc(NC(c2ccc(C)cc2)P(=O)(OC)OC)cc1` (configuration not stated) it is 7.2%.
The figure for `CC(C)C(=O)Nc1c(O)c2ccccc2[nH]c1=O` is -1.36%; for `CCc1ccc(N(CC(=O)NCc2cccnc2)S(=O)(=O)c2ccccc2)cc1` it is 8.22%.
The figure for `CCC(C)(C)NC(=O)CN(C(=O)CCC(=O)Nc1nccs1)c1ccc2c(c1)OCO2` is -1.66%; for `CC(OC(=O)c1ccc2noc(-c3ccccc3)c2c1)C(N)=O` (configuration not stated) it is 8.12%.
`CC1=CC(C)(C)Nc2ccc(OC(=O)C(Cc3ccccc3)N3C(=O)C4CCCCC4C3=O)cc21` (configuration not stated): the inhibition was -5.52%.
With `CCOC(=O)CNc1nc(Cl)nc(Nc2ccc(OC)cc2OC)n1` the figure was -1.6%; with `CCOC(=O)/C(C#N)=C/c1ccc(N2CCN(Cc3ccccc3)CC2)cc1`, 3.39%; with `CN1/C(=c2/s/c(=C3/C(=O)N(c4ccccc4)NC3=Nc3ccccc3)n(C)c2=O)C(C)(C)c2ccccc21`, 27% (active).
With `COC(=O)c1ccc(/C=C/c2c(-c3ccc(OC)cc3)sc3ccccc23)cc1` the figure was 1.82%.
With `CCOc1ccccc1Nc1ccc2nonc2c1[N+](=O)[O-]` the figure was -3.97%; with `Cn1cncc1C#Cc1c(-c2ccsc2)sc2ccccc12`, 2.04%; with `COCCN(Cc1nc(-c2ccc(C(F)(F)F)cc2)no1)C(C)C`, 1.82%.
For the molecule `COC1=C/C(=C/c2c(N)n3nc(CC(=O)N4CCOCC4)sc3nc2=O)C=CC1=O`, the inhibition is 12.1%.
With `CC(=O)Nc1ccc(S(=O)(=O)N2CCN(CCCOc3cc(C)ccc3C)CC2)cc1` the figure was -1.56%; with `Cc1nnc2n1N=C(c1ccc3c(c1)NC(=O)CO3)CS2`, 4.61%; with `O=C1NC(c2ccccc2)=NC1(Nc1ccccn1)C(F)(F)F` (configuration not stated), -2.81%.
The figure for `O=C(O)c1ccc2c(c1)C(=O)N(c1ccc(/C=C/C(=O)c3ccccc3)cc1)C2=O` is 11.8%.
The figure for `O=C(Oc1c(-c2ccco2)oc2ccccc2c1=O)c1cccnc1` is 68.4% (active); for `COc1ccc(N(C(=O)c2cccnc2)S(=O)(=O)c2ccc(OC)c(OC)c2)cc1` it is -4.14%; for `O=C1Nc2ccccc2/C1=C/c1ccnc2ccccc12` it is 6.65%.
As to `CC(=O)N1CCSc2ccc(S(=O)(=O)N3CCC(C)CC3)cc21`, the inhibition is 2.25%.
Take `Cc1ccc(C)c(NC(=O)c2cc(-c3cc(C)cc(C)c3O)n[nH]2)c1`: the inhibition is -3.27%.
